# In PubChem BioAssay (NCATS):
# Records with an inconclusive call do not appear. Entries that show only a call come without a potency. A number with no mark means an inactive call. The source made the active and inactive calls. Calls come from the whole dose curve; as a rule, active = well fitted curve in the direction sought with a large enough effect; inconclusive = small, poorly fitted or top-dose-only effect, or another doubt; inactive = no such curve, though single readings can be large; an effect the other way counts as inactive or inconclusive.
# Legend:
# [1] = qHTS for Inhibitors of Plasmodium falciparum (DD2) proliferation (AID 504314);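 note: parasite DNA measured by SYBR Green fluorescence after red cell lysis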
# In short: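 Quantitative HTS growth inhibition: SYBR Green I binding to parasite DNA after 72 h drug exposure of infected erythrocytes (0.3% parasitemia, 2.5% hematocrit). Signals normalized per plate to inhibitor and vehicle wells.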
# [2] = qHTS for Inhibitors of Plasmodium falciparum (GB4) proliferation (AID 504315); note: nearly all actives have a fitted effect of over 50% in size; note: potency is the fitted concentration of half-maximal effect
# In short: (§1)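 Erythrocytes infected with P. falciparum line (0.3% parasitemia, 2.5% hematocrit final) incubated with compounds 72 h at 37 °C, 5% CO2; SYBR Green lysis buffer added, fluorescence read next day. Normalized to 0.29 uM artemisinin and DMSO.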
# [3] = qHTS for Inhibitors of Plasmodium falciparum (7G8) proliferation (AID 504316); note: nearly all actives have a fitted effect of over 65% in size; note: potency is the fitted concentration of half-maximal effect
# In short: as §1
# [4] = qHTS for Inhibitors of Plasmodium falciparum (HB3) proliferation (AID 504318); note: nearly all actives have a fitted effect of over 60% in size
# In short: as §1
# [5] = qHTS for Inhibitors of Plasmodium falciparum (CP250) proliferation (AID 504320)
# In short: as §1
Compound,Potency [1],Potency [2],Potency [3],Potency [4],Potency [5]
CC(CCN1CCCc2nc(C)c(C)cc21)=NO[C@H](C)c1cn([C@@H]2COC[C@@H]2O)nn1,inactive,inactive,inactive,inactive,
CC#CCN1c2ccccc2[C@]23C[C@@H](C(=O)OC)N(S(=O)(=O)CCCC)C2=NC(C(=O)OC)=C(C(=O)OC)[C@H]13,inactive,,,,
C[C@H]1Cc2c(COc3ccccc3)nc3c(c2CO1)CN(C(=O)c1ccco1)CC3,inactive,,,,
Nc1ccccc1C(=O)C=Cc1ccccc1,inactive,inactive,,,
COc1ccc(-c2nc3c(c4c2C[C@H](c2ccccc2)OC4)CN(C(=O)C2CCCCC2)CC3)c(C)c1,inactive,,,,
COC(=O)CCCC1=CC2=CC(=O)C(C)(OC(=O)c3cccs3)C(=O)C2=CN1C(CO)CO (configuration not stated),inactive,inactive,inactive,,
CC#CCN1c2ccccc2[C@]23C[C@@H](C(=O)OC)N(S(=O)(=O)c4ccc(OC)cc4)C2=NC(C(=O)OC)=C(C(=O)OC)[C@H]13,inactive,2130 nM (active),,,
CCOC(=O)CN1C(=O)N[C@@H](c2cccs2)C(C(C)=O)=C1C,inactive,inactive,inactive,,
Cc1ccc(S(=O)(=O)N2CCc3nc(COc4ccccc4)c4c(c3C2)CO[C@@H](C)C4)cc1,inactive,,,,
CCOC(=O)CN1C(=O)NC(c2cccc(C(F)(F)F)c2)C(C(C)=O)=C1C (configuration not stated),inactive,inactive,inactive,,
COC(=O)CCC(=O)OC1(C)C(=O)C=C2C=C(C3CC3)N(C3CCCC3)C=C2C1=O (configuration not stated),inactive,inactive,inactive,,
COC(=O)C1=C(C(=O)OC)[C@@H]2N(C)c3ccccc3[C@@]23C[C@@H](C(=O)OC)N(S(=O)(=O)c2ccc(Br)cc2)C3=N1,inactive,2130 nM (active),1690 nM (active),,
CCN1C(=O)N[C@@H](c2ccccc2)[C@H](C(C)=O)[C@H]1C,inactive,inactive,inactive,inactive,
C=CCN1c2ccccc2[C@]23C[C@@H](C(=O)OC)N(S(=O)(=O)c4ccc([N+](=O)[O-])cc4)C2=NC(C(=O)OC)=C(C(=O)OC)[C@H]13,inactive,1510 nM (active),1690 nM (active),,
COC(=O)C1=C(C(=O)OC)[C@@H]2N(C)c3ccccc3[C@@]23C[C@@H](CO)N(C(=O)c2ccco2)C3=N1,inactive,inactive,inactive,inactive,
COC(=O)C1=C(C)N(Cc2ccccc2)C(=S)NC1c1cccc(F)c1 (configuration not stated),inactive,inactive,inactive,inactive,
COC(=O)C1=C(C(=O)OC)[C@@H]2N(C)c3ccccc3[C@@]23C[C@@H](C(=O)OC)N(S(=O)(=O)c2ccc([N+](=O)[O-])cc2)C3=N1,inactive,1690 nM (active),,,
O=C1c2cc(Br)ccc2O[C@@H](c2ccc3c(c2)OCO3)[C@@H]1O,inactive,inactive,inactive,inactive,
CCN1C(=O)N[C@@H](CCc2ccccc2)C(C(=O)OC)=C1C,inactive,inactive,inactive,,
COC(=O)C1=C(C(=O)OC)[C@@H]2Nc3ccccc3[C@@]23C[C@@H](C(=O)OC)N(S(=O)(=O)c2ccc4c(c2)OCCN4C)C3=N1,inactive,1690 nM (active),1510 nM (active),,
CCN(CC)CCCN1C=C2C(=O)C(C)(OC(=O)C3CCCC3)C(=O)C(c3ccccc3)=C2C=C1CCCC(=O)OC (configuration not stated),inactive,inactive,inactive,inactive,
COc1ccc(-c2nc3c(c4c2C[C@H](c2ccccc2)OC4)CN(C(=O)NCCc2c[nH]c4ccccc24)CC3)c(C)c1,inactive,inactive,inactive,,
CC#CCN1c2ccccc2[C@]23C[C@@H](C(=O)OC)N(S(=O)(=O)c4ccc5c(c4)OCCN5C)C2=NC(C(=O)OC)=C(C(=O)OC)[C@H]13,inactive,,,,
CCCCc1nc2c(c3c1C[C@H](C)OC3)CN(C(=O)N[C@@H](C)c1ccccc1)CC2,inactive,inactive,inactive,inactive,inactive
